# For part of these data: Measured potencies and affinities stand elsewhere. Activity calls are given as the source filed them. Unless noted, how the calls were made is not given here.
# Tests used:
# [1] = antimalarial activity against Dd2 strain (AID 2302;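 active means growth inhibition above 50% at the single 2 µM test dose, taken to imply half-maximal potency below 2 µM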;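 further: 0% = DMSO untreated growth and 100% = chloroquine plus artemisinin killed control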); conditions: P. falciparum Dd2 in RBCs, LDH growth readout, 72 h; at 2 µM; hits give high values
# [2] = HepG2 cytotoxicity, primary screen, cytotoxicity control for P. falciparum antimalarial project, cell-based, ATP luminescence (AID 2303;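 active means inhibition above 50%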;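 further: 0% = DMSO wells and 100% = digitonin-killed cells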); conditions: HepG2 viability, 24-48 h, at 10 µM, hits give high values
# [3] = molecular target: L-lactate dehydrogenase (Plasmodium falciparum (isolate CDC / Honduras)) (UniProt Q27743); experiment: PfLDH activity inhibition – cell lysate, 3D7 strain, counter-screen for P. falciparum growth inhibition project (AID 2304);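 further: 0% = vehicle and 100% = reference inhibitor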; conditions: P. falciparum 3D7 crude extract, LDH APAD/NBT absorbance; at 2 µM; hits give high values
# L-lactate dehydrogenase (Plasmodium falciparum (isolate CDC / Honduras)), sequence (Q27743 whole entry, looked up): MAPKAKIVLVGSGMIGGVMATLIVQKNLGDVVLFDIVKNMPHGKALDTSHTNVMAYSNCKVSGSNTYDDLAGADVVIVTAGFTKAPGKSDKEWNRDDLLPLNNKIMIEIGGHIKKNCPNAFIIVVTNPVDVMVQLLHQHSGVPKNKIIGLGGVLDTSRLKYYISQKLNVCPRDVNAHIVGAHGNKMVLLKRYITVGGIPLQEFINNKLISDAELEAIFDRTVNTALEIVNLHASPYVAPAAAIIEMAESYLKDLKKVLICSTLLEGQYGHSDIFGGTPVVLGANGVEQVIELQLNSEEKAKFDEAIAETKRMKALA
# [4] = inhibition of 3D7 malaria parasite growth – strain 3D7 (AID 2306);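 further: 0% = DMSO wells and 100% = chloroquine plus artemisinin control wells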; conditions: P. falciparum 3D7 erythrocytic growth, LDH absorbance, 72 h; at 2 µM; hits give high values
# [5] = molecular target: Calcium-dependent protein kinase 1 (Plasmodium falciparum (isolate 3D7)) (UniProt P62344); experiment: PfCDPK1 kinase inhibitors, biochemical, TCAMS library (AID 1159585; cut-off not given, nearly all actives have IC50 up to about 0.98 µM;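 further: inhibitors leave more ATP so luminescence rises with inhibition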); conditions: recombinant PfCDPK1, Kinase-Glo ATP depletion luminescence
# Calcium-dependent protein kinase 1 (Plasmodium falciparum (isolate 3D7)), sequence (P62344 whole entry, looked up): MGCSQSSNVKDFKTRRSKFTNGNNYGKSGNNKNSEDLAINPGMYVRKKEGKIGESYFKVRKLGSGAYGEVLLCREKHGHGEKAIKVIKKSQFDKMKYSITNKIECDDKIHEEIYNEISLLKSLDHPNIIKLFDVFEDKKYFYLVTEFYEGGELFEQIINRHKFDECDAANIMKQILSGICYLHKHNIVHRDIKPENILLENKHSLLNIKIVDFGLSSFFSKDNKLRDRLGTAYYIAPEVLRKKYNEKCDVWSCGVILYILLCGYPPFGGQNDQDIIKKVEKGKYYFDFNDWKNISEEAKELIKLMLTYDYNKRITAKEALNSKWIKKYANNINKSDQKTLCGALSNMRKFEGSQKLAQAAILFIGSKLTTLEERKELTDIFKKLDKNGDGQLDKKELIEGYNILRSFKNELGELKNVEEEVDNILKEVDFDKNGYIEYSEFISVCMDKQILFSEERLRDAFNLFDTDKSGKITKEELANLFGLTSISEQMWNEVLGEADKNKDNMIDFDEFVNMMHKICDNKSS
# [6] = molecular target: Plasmodium falciparum protein kinase 6 (PK6, PF3D7_1337100) (UniProt Q8IDW1); experiment: PfPK6 kinase inhibitors, biochemical, TCAMS library (AID 1159586); conditions: recombinant PfPK6, Kinase-Glo ATP depletion luminescence
# Plasmodium falciparum protein kinase 6 (PK6, PF3D7_1337100), sequence (Q8IDW1 1-305): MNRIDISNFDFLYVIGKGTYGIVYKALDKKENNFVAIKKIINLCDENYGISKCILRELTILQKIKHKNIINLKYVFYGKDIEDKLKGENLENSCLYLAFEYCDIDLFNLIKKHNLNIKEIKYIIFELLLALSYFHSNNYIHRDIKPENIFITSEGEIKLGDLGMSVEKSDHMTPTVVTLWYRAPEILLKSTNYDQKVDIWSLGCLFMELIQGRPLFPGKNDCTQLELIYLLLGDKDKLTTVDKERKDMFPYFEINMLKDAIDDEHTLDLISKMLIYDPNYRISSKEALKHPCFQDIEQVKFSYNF
# [7] = molecular target: Protein kinase 7 (PK7), Plasmodium falciparum 3D7 (PF3D7_0213400) (UniProt Q7YTF7); experiment: inhibition of Plasmodium PK7 catalytic activity – biochemical, TCAMS antimalarial set, Kinase-Glo luminescence (AID 1159587); conditions: recombinant PfPK7, Kinase-Glo ATP depletion luminescence
# Protein kinase 7 (PK7), Plasmodium falciparum 3D7 (PF3D7_0213400), sequence (Q7YTF7 1-343): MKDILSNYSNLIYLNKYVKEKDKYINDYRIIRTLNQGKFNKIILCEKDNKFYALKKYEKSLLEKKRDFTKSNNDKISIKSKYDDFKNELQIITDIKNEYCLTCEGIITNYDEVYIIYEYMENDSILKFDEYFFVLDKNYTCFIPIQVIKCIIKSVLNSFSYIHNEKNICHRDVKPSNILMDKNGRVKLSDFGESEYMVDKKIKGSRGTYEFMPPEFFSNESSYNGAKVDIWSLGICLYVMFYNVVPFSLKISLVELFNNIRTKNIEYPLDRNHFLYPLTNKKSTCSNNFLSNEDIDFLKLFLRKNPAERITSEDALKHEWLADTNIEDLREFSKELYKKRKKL
# [8] = molecular target: Calcium-dependent protein kinase 4 (Plasmodium falciparum (isolate 3D7)) (UniProt Q8IBS5); experiment: PfCDPK4 kinase inhibitors, biochemical, TCAMS library (AID 1159588; cut-off not given, nearly all actives have IC50 up to about 0.91 µM); conditions: recombinant PfCDPK4, Kinase-Glo ATP depletion luminescence
# Calcium-dependent protein kinase 4 (Plasmodium falciparum (isolate 3D7)), sequence (Q8IBS5 whole entry, looked up): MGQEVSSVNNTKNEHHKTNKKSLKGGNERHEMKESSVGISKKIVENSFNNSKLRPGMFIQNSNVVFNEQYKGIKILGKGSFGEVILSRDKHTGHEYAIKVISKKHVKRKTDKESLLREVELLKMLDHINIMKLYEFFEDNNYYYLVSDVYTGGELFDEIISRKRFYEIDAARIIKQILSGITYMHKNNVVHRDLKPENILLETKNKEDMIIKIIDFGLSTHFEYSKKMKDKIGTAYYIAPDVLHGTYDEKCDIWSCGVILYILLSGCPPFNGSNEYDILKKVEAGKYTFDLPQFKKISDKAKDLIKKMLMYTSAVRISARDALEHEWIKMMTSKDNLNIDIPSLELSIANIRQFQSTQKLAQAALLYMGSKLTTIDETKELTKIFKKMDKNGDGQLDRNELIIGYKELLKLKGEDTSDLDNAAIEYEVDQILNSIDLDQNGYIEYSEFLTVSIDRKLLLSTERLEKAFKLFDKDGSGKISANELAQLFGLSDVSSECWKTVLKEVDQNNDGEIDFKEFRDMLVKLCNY
Compound,growth inhibition [1],inhibition [2],inhibition [3],growth inhibition [4],outcome [5],outcome [6],outcome [7],outcome [8]
COc1cc2c(cc1C(F)(F)F)N(C(=O)Nc1cc(OC(F)(F)F)cc(-c3cccnc3)c1)CC2,49% (inactive),55% (active),-3% (inactive),100% (active),inactive,inactive,inactive,inactive
Cc1noc(C)c1-c1cccc(CNCc2ccc(-c3cccc(-c4nc5ccccc5[nH]4)c3)cc2)c1,57% (active),50% (active),-1% (inactive),100% (active),inactive,inactive,inactive,inactive
Cc1ccc(Oc2c(-c3ccccc3CN3CCCC3CN(C)C)cnn(C)c2=O)cn1 (centres undefined),9% (inactive),-1% (inactive),-4% (inactive),88% (active),inactive,inactive,inactive,inactive
